High-throughput results (PubChem)
TRPV1 PAM = enhances activation of the human vanilloid receptor TRPV1; potentiation, % at 8.33 µM; AID 540277; 320,000 tested, 0.02% active; Q8NER1; TRPV1-expressing cells, Fluo-8 calcium influx, capsaicin EC20 potentiation; in the data active = potentiation above about 80%; inconclusive = between about 30% and that limit; note: 0% is about no effect
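TRPV1-expressing cells were cultured overnight at 35.5C and loaded with Fluo-8 calcium dye for 40 to 90 min at room temperature. After a 10 s baseline, compound was added and calcium influx was read kinetically for 3 min (ex 480/em 520 nm).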
uPA surface inh = blocks generation of uPA at the cell surface; 330,000 tested, 0.31% active; Potency, µM (series often up to 38.3 µM), inactives show at the highest dose activity change, negative = inhibition, hits mostly inhibitors; AID 540303; cell surface uPA generation assay, qHTS; active = well fitted inhibition curve with a large enough effect; inconclusive = small, poorly fitted or top-dose-only effect; inactive = no such curve, though single readings can be large or run the other way; tested in mouse RAW 264.7 cells; note: potency is the fitted concentration of half-maximal effect; % is set by controls: 0 for no effect and ±100 for the full control effect; nearly all actives have a fitted effect of over 55% in size
RORgamma inh = ROR gamma (mouse) transcription inhibition. Drosophila S2 Gal4-RORgamma UAS-luciferase reporter, 20 h. Potency, µM (highest dose often 53.6 µM), for the others: at the top dose activity change, negative = inhibition, usual class: inhibitors. 310,000 tested, 5.4% active; note: potency is the fitted concentration of half-maximal effect; % is set by controls: 0 for no effect and ±100 for the full control effect; nearly all actives have a fitted effect of over 60% in size
Target sequence (P51450 whole entry, looked up, the tested form may be a part): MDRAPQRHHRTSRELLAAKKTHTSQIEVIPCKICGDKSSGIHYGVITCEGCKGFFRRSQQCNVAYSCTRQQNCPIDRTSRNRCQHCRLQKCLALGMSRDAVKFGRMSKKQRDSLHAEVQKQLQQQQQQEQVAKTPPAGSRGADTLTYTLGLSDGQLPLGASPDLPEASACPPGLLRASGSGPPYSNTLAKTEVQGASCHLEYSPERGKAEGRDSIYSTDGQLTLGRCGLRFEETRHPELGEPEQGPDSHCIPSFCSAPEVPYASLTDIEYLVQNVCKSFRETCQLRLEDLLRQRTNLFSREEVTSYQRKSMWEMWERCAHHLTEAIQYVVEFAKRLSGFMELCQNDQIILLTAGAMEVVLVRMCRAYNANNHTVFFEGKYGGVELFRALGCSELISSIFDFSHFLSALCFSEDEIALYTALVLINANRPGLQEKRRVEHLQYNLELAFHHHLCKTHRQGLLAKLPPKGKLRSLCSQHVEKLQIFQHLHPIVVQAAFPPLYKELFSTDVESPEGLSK
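Compounds are pin-transferred onto Drosophila Schneider cells expressing a copper-inducible Gal4–ROR gamma transactivation domain fusion. After 1 hr, copper sulfate is added to 700 uM final; luciferase is read 20 hr later.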
Gal4-VP16 FLuc = inhibits Gal4-VP16 luciferase reporter, ROR gamma counter-screen | 310,000 tested, 3.5% active | Drosophila S2 Gal4-VP16 UAS-luciferase, luminescence, 20 h | AID 2546 | Potency, µM (top dose mostly 53.6 µM), without a hit: top-dose activity, negative = inhibition, usual class: inhibitors;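 note: Gal4-VP16 expression switched on by copper sulfate through the metallothionein promoter; potency is the fitted concentration of half-maximal effect; % is set by controls: 0 for no effect and ±100 for the full control effect; nearly all actives have a fitted effect of over 50% in size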
TRPV1 agonist = agonists of human vanilloid receptor 1 (TRPV1). TRPV1-expressing cells, Fluo-8 calcium influx, agonist mode. 320,000 tested, 0.19% active. Q8NER1. AID 540275. activation, % at 8.33 µM; in the data active = activation above about 80%; inconclusive = between about 30% and that limit; note: 0% is about no effect
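Cells expressing TRPV1 were dye-loaded with Fluo-8 and read kinetically: 10 s baseline, 3 min after compound (agonist portion), then 2 min after EC20 capsaicin (allosteric enhancer portion). Calcium-bound dye fluorescence at 480/520 nm.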
Active calls of the source: *; ? = inconclusive; . = no result given; [ ] = another dose, or the depositor's remark. Shown are actives, neighbours in structure and some others; about 5.8% of the full set was active somewhere. Unless noted, calls come from the whole dose curve; as a rule, active = well fitted curve in the direction sought with a large enough effect; inconclusive = small, poorly fitted or top-dose-only effect, or another doubt; inactive = no such curve, though single readings can be large; an effect the other way counts as inactive or inconclusive.

SMILES	TRPV1 PAM	uPA surface inh	RORgamma inh	Gal4-VP16 FLuc	TRPV1 agonist
O=c1c(O)c(-c2ccc3c(c2)OCO3)oc2ccccc12	2	3%	6.3µM*	11µM*	3
CC(=O)Nc1ccc(NC(=S)NC(=O)c2oc3ccccc3c2C)cc1	-8	2%	14%	-8%	2
CCCCC(=O)N(C)C	.	.	-3%	3%	.
NNc1ncnc2c1cnn2-c1ccccc1	1	-7%	11µM*	?	1
Cc1ccc(N=Nc2c(N)nn(-c3ccccc3)c2N)cc1	3	-11%	25%	28%	?
CCOC(=O)c1sc(NC(=O)/C=C/c2ccc(F)cc2)nc1C	9	2%	12%	-2%	-4
C/C(=N\NC(=O)c1cc(Br)ccc1O)c1cccs1	8	-3%	10µM*	?	-1
COc1ccc(NC(=S)Nn2cnnc2)c(OC)c1	4	-4%	?	0%	-2
Cn1nnc(NC(=S)NC(=O)c2cc(Cl)ccc2Cl)n1	-4	8%	0.79µM*	2µM*	-1
O=C(CCN1C(=O)c2ccccc2C1=O)NC(=S)Nc1cccc(Cl)c1	7	1%	11µM*	?	0
Cc1ccc(-c2cn3nc(C)c(C)nc3n2)cc1	.	-7%	7.9µM*	10µM*	.
Fc1ccccc1NC(=S)NN(Cc1ccccc1)c1ccccc1	-3	.	4.5µM*	10µM*	16
Cc1ccc(SCCC(=O)NCCSCc2ccccc2C)cc1	-14	-8%	-1%	-5%	?
S=c1nn[nH]n1C12CC3CC(CC(C3)C1)C2	1	10%	2.5µM*	7.1µM*	0
COc1cc2c(cc1NC(=O)C(C)NCc1ccccc1)oc1ccccc12 (stereo unspecified)	-10	9%	34%	?	-2
COc1ccc(/C=C/C(=O)c2cc(F)ccc2OC(=O)c2ccccc2)cc1OC	.	-14%	.	.	.
CCCCn1c(N)c(C(=S)NC(=O)CC(C)(C)C)c(=O)n(C)c1=O	-2	1%	1.3µM*	0.71µM*	3
Cc1noc2ncnc(Sc3ccc(Cl)cc3)c12	23	-15%	7.1µM*	6.3µM*	0
NC(=S)N/N=C/c1ccc(C23CC4CC(CC(C4)C2)C3)cc1	9	-16%	0.45µM*	2.8µM*	4
O=C(CCCN1C(=O)/C(=C\c2ccccc2)SC1=S)Nc1ccc(O)cc1C(=O)O	-13	-3%	?	?	-2
COc1ccc2cc(C(=O)C3CCCN(C(=O)C4=NN(C)C(=O)CC4)C3)ccc2c1 (stereo unspecified)	-17	-4%	7%	11%	13
CCOC(=O)C1(CC2CCCCO2)CCN(Cc2cc3ccccc3[nH]2)CC1 (stereo unspecified)	-7	-3%	-35%	?	?
COc1ccc(N=c2oc3ccc(OC)cc3cc2-c2nc3ccccc3[nH]2)cc1	-8	-2%	10µM*	-7%	-2
O=[N+]([O-])c1ccc(O)c(/C=N/Nc2ccc(Cl)nn2)c1	16	-10%	1µM*	1.4µM*	-5
CN1CCN(C(=S)NC(=O)/C=C/c2cccc3ccccc23)CC1	-6	-4%	1µM*	3.2µM*	-3
SMILES	TRPV1 PAM	uPA surface inh	RORgamma inh	Gal4-VP16 FLuc	TRPV1 agonist
CCCc1c(C(=O)N/N=C/c2cccnc2)nnn1-c1nonc1N	-13	-3%	33%	-6%	19
CC1OC(OCC2OC(Oc3cc(O)c4c(c3)OC(c3ccc(O)cc3)CC4=O)C(O)C(O)C2O)C(O)C(O)C1O (stereo unspecified)	.	.	-5%	-8%	.
CNC(=O)NC(=O)C(C)OC(=O)CCCc1nc2ccccc2s1 (stereo unspecified)	22	2%	-34%	-23%	1
C/C(=N/NC(=O)c1cc(O)c(O)c(O)c1)c1ccc([N+](=O)[O-])cc1	-4	-1%	-16%	-6%	-3
CNc1ccc(-c2nc3ccccc3s2)cc1	.	.	1.4µM*	?	.
COc1cc(N(C)C)cc(CN(C)CCc2ccc([N+](=O)[O-])cc2)c1O	.	.	?	-2%	.
Cc1ccc(-c2n[nH]c(=S)c3ccccc23)cc1	2	5%	31%	2%	1
COc1ccc(NC(=O)c2c(NC(=O)CNCc3ccco3)sc3c2CCC3)c(OC)c1	?	-2%	1.1µM*	2.5µM*	-1
